# From PubChem BioAssay AID833 (The Scripps Research Institute Molecular Screening Center, 2007)
# The whole screen tested about 16,000 compounds, of which about 80 (0.5%) were called active. Rule as the data show it: active = activation above about 15%; inactive = the rest. The sample as a whole holds a higher share of actives than the screen did.
# Target: Galanin receptor type 2 (Rattus norvegicus) (UniProt O08726)
# Assay: activates the rat galanin receptor 2 (AID 833)
# Conditions: cell-based GALR2 agonist screen; at 10 µM; hits give high values
# Sequence of Galanin receptor type 2 (Rattus norvegicus) (O08726 whole entry, looked up): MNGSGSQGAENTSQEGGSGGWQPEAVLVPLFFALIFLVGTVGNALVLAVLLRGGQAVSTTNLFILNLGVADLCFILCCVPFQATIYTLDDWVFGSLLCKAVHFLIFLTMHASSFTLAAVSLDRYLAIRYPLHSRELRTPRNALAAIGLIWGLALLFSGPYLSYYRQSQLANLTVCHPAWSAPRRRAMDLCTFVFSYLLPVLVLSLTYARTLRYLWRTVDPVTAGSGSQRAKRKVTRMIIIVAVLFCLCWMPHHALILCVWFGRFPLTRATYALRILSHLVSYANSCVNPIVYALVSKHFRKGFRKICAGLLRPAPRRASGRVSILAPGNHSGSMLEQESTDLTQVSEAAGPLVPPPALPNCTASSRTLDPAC
row,SMILES,activation
1,O=S(=O)(O)Oc1c[nH]c2ccccc12,-7.29% (inactive)
2,CN(C)/C=C/C(=O)c1cc(C(C)(C)C)cc(C(C)(C)C)c1O,-4.8% (inactive)
3,CN(NS(=O)(=O)c1ccc(C(F)(F)F)cc1)c1cnn(C)c(=O)c1Cl,-5.39% (inactive)
4,O=C(Nc1ccc(C(F)(F)F)cc1)Nc1ccccc1C(=O)O,-8.04% (inactive)
5,N#CC(C#N)=CNc1c(F)cccc1Cl,-9.67% (inactive)
6,COc1ccc(OC)c(CNC(=O)Cc2cccs2)c1,-4.76% (inactive)
7,Cc1ccc(SCC(=O)Nc2ccc(F)cc2F)cc1,-5.06% (inactive)
8,Oc1[nH]c2ccc(F)cc2c1N=NC(=S)NC1CC2C=CC1C2 (centres undefined),-9.63% (inactive)
9,O=C(O)CC(CC(=O)Nc1cc(C(F)(F)F)ccc1N1CCOCC1)c1ccccc1 (centres undefined),-5.13% (inactive)
10,N#Cc1c(-c2cccs2)cc(-c2cccs2)nc1N,10.7% (inactive)
11,CN(C)c1cccc2c1c(NC(=O)Nc1ccc(OCc3ccccc3)cc1)nn2C,-3.92% (inactive)
12,Cc1nc(-c2cccnc2)nc(N2CCCN(Cc3ccc(F)cc3)CC2)c1Cl,-9.09% (inactive)
13,O=c1c(-c2nc(-c3ccc(C(F)(F)F)cc3)no2)cnc2n1CCS2,-4.47% (inactive)
14,CCc1ccnc(NS(=O)(=O)c2ccc3c(c2)OCCO3)c1,-1.48% (inactive)
15,COc1cc(CCN=Cc2ccccc2O)c([N+](=O)[O-])cc1OC,-0.09% (inactive)
16,N#CC(c1cc2ccccc2cn1)c1ccc2c(c1[N+](=O)[O-])C(=O)c1ccccc1C2=O (centres undefined),-8.33% (inactive)
17,CC(C)N(C(=O)c1ccc(-c2ccccc2F)cc1)C(C)C,-5.45% (inactive)
18,O=S(=O)(Cc1nnc(-c2cc(Cl)cc(Cl)c2)o1)c1ccc(Cl)cc1,-1.76% (inactive)
19,N/C(CC(=O)Nc1ccc(F)c(Cl)c1)=N\O,-6.66% (inactive)
20,O=C1C=C(SCC(=O)c2ccccc2)SC(c2ccc(Cl)cc2)C1 (centres undefined),6.17% (inactive)
21,Cc1cc(C)nc(N/C=C(\C#N)S(=O)(=O)c2ccc(Cl)cc2)n1,-7.71% (inactive)
22,CCOC(=O)c1cc(CC)sc1NC(=O)c1cccnc1Oc1ccccc1,-8.18% (inactive)
23,Cc1c(S(=O)(=O)N2CCOCC2)ccc(Cl)c1F,-9.66% (inactive)
24,c1ccc2c(-c3csc(-c4ccc5c(c4)OCCO5)n3)csc2c1,-9.38% (inactive)
25,O=[N+]([O-])c1ccc(N2CCOCC2)cc1,-0.7% (inactive)
26,N#Cc1ccc(-c2csc(COc3ccccc3Cl)n2)cc1,34% (active)

row,SMILES,activation
1,N#Cc1nc(-c2ccccc2)c(-c2ccccc2)nc1C#N,3.73% (inactive)
2,Cc1onc(-c2ccccc2)c1CNS(=O)(=O)c1ccc(-c2ccccn2)s1,-9.42% (inactive)
3,N/N=c1/nc2sccn2c2ncccc12,-4.92% (inactive)
4,CCOC(=O)c1ccc(NC)c(N)c1,-7.18% (inactive)
5,COc1ccc(C2CC(c3cccs3)=Nc3ccccc3S2)c(Cl)c1OC (centres undefined),-10.3% (inactive)
6,Cc1onc(-c2ccccc2)c1CNS(=O)(=O)c1ccc2c(c1)OCCN2C,-3.66% (inactive)
7,COc1cccc(/C=C2\SC(=S)C(N)C2=O)c1OC (centres undefined),-1.21% (inactive)
8,CSc1sc(C(=O)NC2CC2)c(-c2ccc(Cl)cc2)c1C#N,-8.05% (inactive)
9,NS(=O)(=O)c1cc(C(F)(F)F)cc(C(F)(F)F)c1,-4.46% (inactive)
10,Cc1csc(/N=C/N(C)C)c1C#N,-4.03% (inactive)
11,CCOC(=O)c1cc(Sc2ccccc2N)cc(C(=O)OCC)n1,-3.83% (inactive)
12,O=C(CSc1c(F)c(F)c(C(=O)O)c(F)c1F)Nc1cccc(C(F)(F)F)c1,-5.69% (inactive)
13,Cc1nc(-c2ncc(-c3ccccc3)o2)c(C(F)(F)F)o1,-5.66% (inactive)
14,Cc1[nH]n(C)c(=O)c1C(=O)c1c(-c2c(Cl)cccc2Cl)noc1C,-6.37% (inactive)
15,N#CC1(C#N)C(c2ccc(Cl)c(Cl)c2)C1(C#N)C#N,-8.55% (inactive)
16,CS/C(=N\S(=O)(=O)c1ccccc1)NNc1ccccc1,-3.17% (inactive)
17,O=c1[nH]c2c(=O)[nH]c(=S)[nH]c2nc1/C=C(\O)c1ccccc1,-5.76% (inactive)
18,O=S(=O)(c1ccc(Cl)c(Cl)c1)N1CCc2c([nH]c3ccccc23)C1C(F)(F)F (centres undefined),-11.8% (inactive)
19,CC(=O)c1ccc(NC(=O)OC2CCSC2)cc1 (centres undefined),-4.49% (inactive)
20,CCOC(=O)c1c(NC(=S)NC)sc2c1CCCC2,-0.11% (inactive)
21,Cc1oc(C(C)(C)C)cc1C(=O)NC1Cc2ccccc2C1,-2.8% (inactive)
22,CCOc1ccc(NC(=S)N2CCC(c3ccccc3OC)CC2)cc1,-6.67% (inactive)
23,Cc1cc(-c2nc(C(=O)NN3CCCCC3)cs2)no1,-7.49% (inactive)
24,CC(C)S(=O)(=O)c1cscc1N/C=C(/C#N)C(=O)c1cccs1,-2.65% (inactive)
25,N/C(=N\OCc1noc(-c2ccsc2)n1)c1ccc(C(F)(F)F)cc1,-8% (inactive)
26,Cc1onc(-c2ccccc2)c1C(=O)Nc1ccc(/C(C#N)=C/c2ccccn2)cc1,-2.22% (inactive)

row,SMILES,activation
1,COC(=O)/C(=C/c1ccccc1)c1ccccc1,-1.48% (inactive)
2,O=C(Oc1ccc(Cl)cc1)c1snnc1-c1ccccc1,-5.24% (inactive)
3,CC1CC(NC(=O)/C(C#N)=C/c2ccc[nH]2)CC(C)(C)C1 (centres undefined),-10.3% (inactive)
4,O=C(c1cnn(-c2ccc(Cl)cc2)n1)c1cccs1,-6.45% (inactive)
5,CC(=O)/C(=C\N(C)C)c1ncccc1[N+](=O)[O-],-5.71% (inactive)
6,COC(=O)C1=C(c2ccccc2)C(c2ccccc2)=C(C(=O)OC)C1=O,-1.25% (inactive)
7,Fc1ccc(Oc2nc(Oc3ccc(F)cc3)nc(N3CCSCC3)n2)cc1,-8.25% (inactive)
8,N#C/C(=C\c1cccs1)C(=O)NCCc1c[nH]c2ccccc12,-5.34% (inactive)
9,CC(=O)c1ccc(C#Cc2ccccc2)cc1,-6.33% (inactive)
10,O=C1NCCN1CCNS(=O)(=O)c1cc(Cl)sc1Cl,-5.62% (inactive)
11,COC(=O)c1ccc(/C=C2\C(=O)Nc3ccccc32)n1-c1ccc(F)cc1,2.14% (inactive)
12,CN1CCN(c2ccc(NC(=O)c3ccccc3)cc2)CC1,-7.3% (inactive)
13,CC1=C(C(=O)O)N2C(=O)[C@H](NC(=O)[C@@H](N)c3ccccc3)C2SC1 (some centres undefined),22.8% (active)
14,FC(F)(F)c1cccc(NC(=S)NNc2nccc(C(F)(F)F)n2)c1,-8.08% (inactive)
15,O=C(NC(=O)c1ccno1)Nc1ccccc1Cl,-3.51% (inactive)
16,COc1cc(NC(=O)c2ncc(C(F)(F)F)cc2Cl)c(C(=O)O)cc1OC,-7.07% (inactive)
17,CCOC(=O)CN1C(=O)/C(=C\c2ccc(C)o2)N=C1c1ccccc1,-8.17% (inactive)
18,CCOC(=O)C(=CNNc1ccc(C(=O)O)cc1[N+](=O)[O-])C(=O)OCC,-6.55% (inactive)
19,Cc1cc(C)nc(NC(=S)c2ccc(NC(=O)/C=C/C(=O)O)cc2)n1,-5.82% (inactive)
20,Cc1cccc(-c2noc(NC(=O)O/N=C/c3ccccc3)n2)c1,-3.45% (inactive)
21,COC(=O)c1ccc(S(=O)(=O)NNC(=O)c2cn3cc(C(F)(F)F)cc(Cl)c3n2)n1C,-7.71% (inactive)
22,Cc1noc(C)c1C(=O)c1c(C)[nH]n(-c2ccccc2)c1=O,-4.7% (inactive)
23,Clc1ccc(C=NCc2cccnc2)c(Cl)c1,-5.42% (inactive)
24,Cc1onc(-c2ccccc2Cl)c1NC(=O)N1c2ccc(F)cc2CCC1C (centres undefined),-4.64% (inactive)
25,Cc1cc(CNCC(O)C(F)(F)F)no1 (centres undefined),-7.81% (inactive)
26,Cc1cc(Cl)ccc1NC(=S)NNC(=S)Nc1ccc(F)cc1,-1.79% (inactive)

row,SMILES,activation
1,c1csc(-c2ccc(-c3ccon3)s2)c1,-4.74% (inactive)
2,COC(=O)c1c(C)noc1-c1ccno1,-5.48% (inactive)
3,O=C(Nc1cccnc1Oc1ncnc2cc(Cl)ccc12)c1ccc(F)cc1,-3.54% (inactive)
4,FC(F)(F)c1csc(N/N=C/c2ccccc2Cl)n1,-13.1% (inactive)
5,O=C(CN1C(=O)/C(=C/c2ccccc2Cl)N=C1c1ccccc1)c1ccccc1,15.2% (active)
6,O=c1[nH]c2ccccc2s1,-3.62% (inactive)
7,CSc1sc(C(=O)Nc2cccc(C(F)(F)F)c2)cc1S(=O)(=O)C(C)C,-6.93% (inactive)
8,c1ccc2c(c1)NC(C1Nc3ccccc3O1)O2 (centres undefined),-4.99% (inactive)
9,CCOC(=O)Cc1nnc(-c2ccc(Cl)cc2)o1,-7.97% (inactive)
10,Cn1c(SCC(=O)c2ccc(Cl)cc2)nnc1-c1cnccc1C(F)(F)F,-8.49% (inactive)
11,Cn1cccc1-c1n[nH]c(=S)n1-c1ccc(Cl)cc1Cl,-4.04% (inactive)
12,O=C1C=C(c2ccccc2)CN(C2CCCCC2)C1=O,-2.8% (inactive)
13,O=C(Nc1ccc(C(F)(F)F)cn1)c1ccc(Oc2cc(Cl)cc(Cl)c2)o1,-5.62% (inactive)
14,Cc1noc(C)c1C(=O)Oc1cccc2cccnc12,3.32% (inactive)
15,CCOc1ccc(C(N)=O)c(SCC(=O)O)c1,-10.1% (inactive)
16,CCOC(=O)CCC(=O)OC(C(=O)c1ccccc1)c1ccccc1 (centres undefined),-6.88% (inactive)
17,CC(C)(C)NC(=O)NCC(c1ccc[nH]1)C(F)(F)F (centres undefined),-6.65% (inactive)
18,CN([C@H]1CCN2CCc3ccccc3C2C1)S(C)(=O)=O (some centres undefined),-4.21% (inactive)
19,Cc1ccc(S(C)(=O)=NC(=O)NS(=O)(=O)Oc2ccc(Cl)cc2Cl)cc1 (centres undefined),-1.36% (inactive)
20,O=S(=O)(CCSc1ccc(C(F)(F)F)cn1)CCSc1ccc(C(F)(F)F)cn1,-4.73% (inactive)
21,Cc1nnsc1-c1nnc(SCC(=O)c2ccc3c(c2)OCO3)n1C1CC1,-3.99% (inactive)
22,Fc1cccc(Cl)c1CSc1nccn1-c1cccnc1,-3.88% (inactive)
23,COc1ccc(S(=O)c2ccccc2C(=O)O)c(C(=O)O)c1 (centres undefined),-7.55% (inactive)
24,Cn1nnnc1SCC(=O)Nc1ccc(OC(F)(F)F)cc1,-4.06% (inactive)
25,Cc1cc(S(=O)(=O)O/N=C(\N)c2snnc2C)cc(C)c1F,-5.04% (inactive)
26,CNC(=S)Nc1cscc1S(=O)(=O)c1ccc(Cl)cc1,-6.95% (inactive)
